Screens: PubChem BioAssay, National Center for Advancing Translational Sciences (NCATS)
BAZ2B inh = blocks human BAZ2B; AlphaScreen BAZ2B-H3K14Ac peptide displacement; Potency, µM (top dose mostly 114 µM), for the others: at the highest dose activity change, negative = inhibition, hits mostly inhibitors; 360,000 compounds, 4.4% hits; further: on the % scale 0 is the no-effect control and ±100 the full control effect; nearly all actives have a fitted effect of over 60% in size
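AlphaScreen displacement of biotin-H3(5-23)K14Ac peptide (50 nM final) from BAZ2B (50 nM final) in PBS pH 7.4, 0.01% Tween-20; complex preformed 30 min RT, then compounds (top 110 uM) 30 min RT, beads 20 min dark.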
PLK1 PBD inh = blocks phosphopeptide binding to human PLK1 polo-box domain | Plk1 PBD binding of FITC phosphopeptide, fluorescence polarization | P53350 | AID 720504 | Potency, µM, for the others: max response, negative = inhibition, actives largely listed as inhibitors | 360,000 compounds, 2.8% hits; further: series mostly up to about 57 µM; on the % scale 0 is the no-effect control and ±100 the full control effect; nearly all actives have a fitted effect of over 65% in size
JMJD2A Tudor inh = inhibitors of human JMJD2A Tudor domain. Potency, µM (doses to about 114 µM), for inactives: top-dose activity change, negative = inhibition, most hits filed as inhibitors. AlphaScreen JMJD2A-Tudor / H3K4me3 peptide binding. 390,000 compounds, 4.4% hits. O75164. AID 504339; further: on the % scale 0 is the no-effect control and ±100 the full control effect; nearly all actives have a fitted effect of over 50% in size
G9a block = G9a (human) methyltransferase inhibition | 350,000 compounds, 8.8% hits | Potency, µM (titrated, usually from 102 µM), for inactives: top-dose activity, negative = inhibition, hits mostly inhibitors | Q96KQ7 | G9a H3K9 monomethylation, AlphaScreen, 2 h; further: on the % scale 0 is the no-effect control and ±100 the full control effect; nearly all actives have a fitted effect of over 75% in size
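AlphaScreen read-out: biotin-H3K9 peptide (500 nM) methylation by 20 nM enzyme with 20 uM SAM, 2 h at room temperature after 15 min compound preincubation; anti-monomethyl H3K9 antibody plus donor/acceptor beads, 10 min dark.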
VDR inh = inhibitors of human vitamin D receptor; P11473; VDR-SRC2-3 peptide fluorescence polarization, 2 h; Potency, µM, for the others: max response, negative = inhibition, actives largely listed as inhibitors; 400,000 compounds, 0.93% hits; AID 504847; further: on the % scale 0 is the no-effect control and ±100 the full control effect
Target sequence (P11473 whole entry, looked up): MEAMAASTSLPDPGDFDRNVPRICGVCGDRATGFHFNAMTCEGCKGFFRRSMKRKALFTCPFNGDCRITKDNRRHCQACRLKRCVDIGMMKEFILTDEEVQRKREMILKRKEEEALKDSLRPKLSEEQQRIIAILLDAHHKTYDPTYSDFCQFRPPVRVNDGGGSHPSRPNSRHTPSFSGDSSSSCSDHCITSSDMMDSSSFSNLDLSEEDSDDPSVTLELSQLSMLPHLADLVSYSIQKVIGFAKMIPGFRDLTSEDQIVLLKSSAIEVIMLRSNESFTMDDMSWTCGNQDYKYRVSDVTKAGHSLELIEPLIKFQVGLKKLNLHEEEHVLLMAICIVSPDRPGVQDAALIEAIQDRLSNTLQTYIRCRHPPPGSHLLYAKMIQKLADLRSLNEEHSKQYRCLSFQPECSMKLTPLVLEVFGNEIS
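Reagent solutions, kept cold and dark, are dispensed first; compounds are then pinned in at 23 nl, plates briefly spun, and incubated 2 h at ambient temperature. Inhibition of VDR–SRC2-3 peptide binding is read by fluorescence polarization.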
HP1b binding inh = inhibitors of HP1-beta chromodomain binding to methylated histone tails | P83916 | AlphaScreen HP1-beta / biotin-H3K9me3 peptide binding | Potency, µM (series often up to 114 µM), without a hit: at the highest dose activity change, negative = inhibition, usual class: inhibitors | 390,000 compounds, 0.56% hits | AID 540317; further: nearly all actives have a fitted effect of over 70% in size
Target sequence (P83916 whole entry, looked up): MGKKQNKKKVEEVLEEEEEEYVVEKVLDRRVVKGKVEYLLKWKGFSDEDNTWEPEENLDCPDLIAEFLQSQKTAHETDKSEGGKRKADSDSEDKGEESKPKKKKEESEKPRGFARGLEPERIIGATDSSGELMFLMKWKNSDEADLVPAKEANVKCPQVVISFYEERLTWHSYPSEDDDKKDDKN
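AlphaScreen: HP1-beta (50 nM) preformed 30 min with biotin-H3(1-18)K9me3 peptide (50 nM) in PBS pH 7.4, 0.01% Tween-20. Compound added for 30 min at RT, then streptavidin donor/nickel chelate acceptor beads (10 ug/mL) for 30 min.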
* = called active by the depositor; ? = inconclusive; / = no result shown; ! = not confirmed by another sample; [ ] = dose if it differs, or a comment. An excerpt weighted towards active compounds, which were near 11% of everything screened. The call rests on the fitted dose curve; in most records, active means well fitted curve in the direction sought with a large enough effect; inconclusive means small, poorly fitted or top-dose-only effect, or another doubt; inactive means no such curve, though single readings can be large; an effect the other way counts as inactive or inconclusive. Potency means the concentration at half of the fitted maximal effect.

SMILES	BAZ2B inh	PLK1 PBD inh	JMJD2A Tudor inh	G9a block	VDR inh	HP1b binding inh
CC(=O)O[C@@H]1[C@@H](O)C2OC3C=C(C)C(=O)[C@@H](O)[C@]3(CO)C1(C)C21CO1 (some centres undefined)	/	/	/	/	-2.2%	/
CN[C@H](CC(C)C)C(=O)N[C@H]1C(=O)N[C@@H](CC(N)=O)C(=O)N[C@@H]2C(=O)N[C@H]3C(=O)N[C@H](C(=O)N[C@H](C(=O)O)c4cc(O)cc(O)c4-c4cc3ccc4O)[C@H](O)c3ccc(c(Cl)c3)Oc3cc2cc(c3O[C@@H]2O[C@H](CO)[C@@H](O)[C@H](O)[C@@H]2O[C@H]2C[C@](C)(N)[C@H](O)[C@H](C)O2)Oc2ccc(cc2Cl)[C@H]1O	/	/	/	1.5%[59 µM]	-3.0%	/
COc1ccc(N2C(=O)/C(=C/c3ccc(OC)c(OC)c3)C(=O)NC2=S)cc1	-29.9%	7.52µM*	56.2µM*	/	?	?
COc1ccccc1N1C(=O)NC(=O)C2(Cc3cc(C)ccc3N(C)C2)C1=O (centres undefined)	-4.6%	-18.0%	-30.1%	8.91µM*	?	29.9%
Cc1nc(N2CCN(Cc3ccccc3)CC2)nc2c1C(=O)CC(C)C2 (centres undefined)	7.8%	-6.0%	-17.7%	-2.0%	-0.5%	43.3%
O=C(c1ccc(Cl)cc1)C1CCCN(Cc2cccc3cnccc23)C1 (centres undefined)	-26.4%	-6.9%	-30.9%	?	?	20.2%
O=C1C(I)=CC(=C(c2cc(I)c(O)c(I)c2)c2ccccc2C(=O)O)C=C1I	/	/	/	?	35.5µM*	/
Cc1cccc(-n2c(/C=C/c3ccc([N+](=O)[O-])o3)nc3ccccc3c2=O)c1	?	18.0%	-26.8%	?	7.8%	1.7%
C/C=C(\C)C(=O)OC1C(C)=C2C(C1OC(=O)CCCCC)C(C)(OC(C)=O)CC(OC(=O)CCC)C1(O)C2OC(=O)C1(C)O (centres undefined)	56.2µM*	/	/	?	/	/
Cc1ccc2c(c1)CC1(CN2C)C(=O)NC(=O)N(c2ccccc2C)C1=O (centres undefined)	-4.5%	-18.9%	-4.7%[57.1 µM]	10µM*	-14.4%	34.0%
C=CCn1cc(C=C2C(=O)N(C)C(=O)N(C)C2=O)c2ccccc21	5.1%	-5.8%	-11.2%	-3.2%	13.4%	43.2%
Fc1ccc(C(OCCN2CCCC2)c2ccc(F)cc2)cc1	4.7%	-12.6%	-24.2%	1.7%[59 µM]	10.5%	20.9%
NCC(O)c1cc(O)c(O)cc1F (centres undefined)	0.6%	0.9%	10µM*	9.47µM*!	28.2µM*!	?
O=C1NCCOC(=O)[C@@H](Cc2ccc(F)cc2)CC/C=C/C[C@@H]1CC(=O)N(CCO)Cc1ccccc1	/	3.3%	-2.9%	/	4.7%	14.8%
CN1CCN(Cc2c(F)cccc2Cl)CC1	63.1µM*	-1.1%	10µM*	22.4µM*	3.2%	?
Cc1ccc(CN2CCN(Cc3ccccc3F)CC2)cc1	22.4µM*	-1.0%	20µM*	12.6µM*	10.7%	?
CN(C)CC1CCCCC1OC(=O)Cc1ccc(Cl)c([N+](=O)[O-])c1 (centres undefined)	?	-18.9%	14.1µM*	?	-9.3%	?
O=C(O)COc1nc(Cl)c(Cl)cc1Cl	/	/	/	/	-15.9%	/
CCN1CCN(Cc2ccc(C)cc2)CC1	-3.7%	-0.7%	1.5%	?	11.2%	36.1%
C[C@]12CCC3C(C=CC4=CC(=O)CC[C@]43C)C1CC[C@]2(O)CCC(=O)O (some centres undefined)	/	/	/	5.7%[2.33 µM]	-11.7%	/
Cc1ccccc1CN1C(=O)CN=C(c2ccccc2)c2cc(Cl)ccc21	-3.9%	/	-22.1%	-27.5%[59 µM]	15.1%	23.7%
COc1cc(CN2CCN(C(=O)COc3ccccc3)CC2)cc(OC)c1OC	?	1.2%	3.16µM*	?	7.5%	-19.6%
NC(=S)/N=C/c1c(O)[nH]c(=O)[nH]c1=O	-12.2%	-17.7%	-25.9%	79.4µM*	-19.1%	12.4%
O=C(CSc1ccc(Cl)cc1)NC1=NN(c2ccccc2)C(=O)C1	?	-8.1%	?	-1.4%	-5.5%	-10.8%
COC(=O)c1ccccc1OP(=O)(c1cccc([N+](=O)[O-])c1)c1cccc([N+](=O)[O-])c1	?	-7.4%	-21.5%	/	-5.6%	?
SMILES	BAZ2B inh	PLK1 PBD inh	JMJD2A Tudor inh	G9a block	VDR inh	HP1b binding inh
C#C[C@]1(O)CCC2C3CCC4=C/C(=N/OCC(=O)NC(C)C(=O)NC(CCSC)C(=O)O)CC[C@]4(C)C3CC[C@@]21C (some centres undefined)	2.3%	?	-17.1%	56.2µM*	?	44.7%
COc1ccc(OC)c(CN2CCN(C(=O)COc3cccc(C)c3)CC2)c1	?	-2.1%	3.55µM*	7.08µM*	2.0%	?
C=CCc1cc(C=C2C(=O)N(C)C(=O)N(C)C2=O)cc(OCC)c1OCc1ccccc1	3.1%	7.52µM*	?	3.4%	?	290.3%
COc1ccccc1CN1CCN(Cc2ccc(Cl)cc2)CC1	17.8µM*	-15.9%	39.8µM*	3.55µM*	1.0%	?
c1cncc(CNC2=NCCCCC2)c1	79.4µM*	-7.1%	-12.1%	?	7.2%	4.1%
O=c1c2ccccc2cnn1Cc1n[nH]c(=S)n1C1CC2CCC1C2 (centres undefined)	-8.5%	-15.4%	3.16µM*	-132.0%[59 µM]	-3.4%	19.3%
COc1ccc(CCn2c(O)c(C=Nc3ccc(NC(C)=O)cc3)c(=O)[nH]c2=O)cc1OC	?	16.6%	-10.3%	-41.0%	5.7%	48.4%
O=C(Nc1ccc(Oc2ccc(Cl)cc2)c(Cl)c1)c1cc(I)cc(I)c1O	?	?	79.4µM*	?	?	-12.9%
O=C(O)COc1ccc(Br)cc1C(c1c(C(=O)O)[nH]c2ccccc12)c1c(C(=O)O)[nH]c2ccccc12	-4.7%	26.7µM*	-9.5%	/	?	18.5%
C=CCc1cccc(C=Nc2c[nH]c(=O)[nH]c2=O)c1O	?	26.7µM*	39.8µM*	-10.0%	-21.2%	-0.4%
O=C(Oc1ccc(C(=S)N2CCOCC2)cc1)c1ccc([N+](=O)[O-])cc1[N+](=O)[O-]	-1.3%	-5.8%	?	44.7µM*	4.3%	13.2%
Cc1ccc2[nH]c(C)c(CCNCc3cccnc3)c2c1	?	-2.0%	7.0%	50.1µM*	9.4%	22.7%
Cc1cc(N(CCCl)CCCl)ccc1C=Cc1ccncn1	/	31.4%	29.7%	/	2.3%	116.9%
O=c1c2ccc(Cl)cc2[nH]c(=S)n1-c1cccnc1	-21.2%	1.5%	17.8µM*	20µM*	-15.2%	21.5%
c1cc(Cc2cnc[nH]2)ccn1	/	/	/	/	5.3%	/
Nc1c(C(=O)Nc2ccc(Br)cc2F)sc2nc3c(cc12)N1CCC3CC1	-3.2%	/	?	?	6.9%	39.6%
Ic1ccccc1CN[C@@H]1C2CCN(CC2)[C@@H]1C(c1ccccc1)c1ccccc1	39.8µM*	2.3%	17.8µM*	1.58µM*	1.4%	?
O=C(Oc1ccccc1)N1CCC[C@@]2(CCN(Cc3ccccc3)C2)C1	/	/	/	-3.4%[12.7 µM]	-11.6%	/
CCN1C(=O)NC(=O)/C(=C\c2cn(CC(=O)O)c3ccccc23)C1=O	-14.0%	/	/	8.5%[2.33 µM]	/	/
O=C1C=C2C(=CCOC2O)O1 (centres undefined)	/	/	/	-40.9%[2.33 µM]	12.6µM*	/
